± gives the standard deviation of the averaged measurements.
These molecules were tested on human monocyte-derived macrophages (polarized) (assay: cell shape (eccentricity) Z-score vs DMSO control; higher = more elongated, M2-like morphology). Conditions: 5 µM; 24 h; macrophage state: M1-polarized (IFNg + TNFa), cytokines present during treatment.
Method: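 Primary-screen hits were rescreened on polarized hMDMs with the differentiating cytokines (IL-4 + IL-13 or IFNg + TNFa) kept in the medium during treatment with compound at 5 uM for 24 h. The eccentricity Z-score vs DMSO wells is averaged over experiments.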

Row | Compound | cell shape (Z-score)
1 | O=C1Cc2c([nH]c3ccc([N+](=O)[O-])cc23)-c2ccccc2N1 | 4.68
2 | O=C(Nc1ccc(OC(F)(F)F)cc1)c1sccc1NCc1ccnc2ccccc12 | 3.81
3 | Cc1c(-c2ccnc(Nc3ccc(N4CCNCC4)cc3)n2)sc(=O)n1C | 7.79
4 | CO[C@H]1C[C@H](O[C@@H]2/C(C)=C/C[C@@H]3C[C@@H](C[C@]4(CC[C@H](C)[C@@H](C5CCCCC5)O4)O3)OC(=O)[C@@H]3C=C(C)/C(=N/O)[C@H]4OC/C(=C\C=C\[C@@H]2C)[C@]43O)O[C@@H](C)[C@@H]1O | 17.6
5 | N#Cc1ccc(COC[C@H]2O[C@@H](n3c(NCc4ccc(Cl)c(Cl)c4)nc4c(N)ncnc43)[C@H](O)[C@@H]2O)cc1 | -3.47
6 | Cc1[nH]c2ccccc2c1CCNCc1ccc(/C=C/C(=O)NO)cc1 | 6.17
7 | Nc1nc(Nc2ccc3c(c2)CCC(N2CCCC2)CC3)nn1-c1cc2c(nn1)-c1ccccc1CCC2 (stereo not given) | -4.94
8 | COc1c(OC)c2occc2c2oc(=O)ccc12 | -1.24
9 | CC(C)C[C@H](NC(=O)CNC(=O)c1cc(Cl)ccc1Cl)B(O)O | 0.365
10 | CNC(=O)c1cc(Oc2ccc(NC(=O)Nc3ccc(Cl)c(C(F)(F)F)c3)cc2)ccn1 | 14
11 | C[C@@H](Oc1cc(-c2cnn(C3CCNCC3)c2)cnc1N)c1c(Cl)ccc(F)c1Cl | 7.6
12 | CC(C(=O)Nc1cccc(/N=C/c2c(O)ccc3ccccc23)c1)c1ccccc1 (stereo not given) | 3.72
13 | Nc1nc(Nc2ccccc2)nc2c1ncn2C1OC(CO)C(O)C1O (stereo not given) | 2.02
14 | COc1cc2nccc(Oc3ccc(NC(=O)Nc4cc(C)on4)c(Cl)c3)c2cc1OC | 7.92
15 | CC(=Cc1ccc(C(=O)O)cc1)c1ccc2c(c1)C(C)(C)CCC2(C)C | -2.82
16 | Cc1cc(Nc2nc(N[C@@H](C)c3ncc(F)cn3)ncc2Cl)[nH]n1 | 10.1
17 | COc1ccc(-c2oc3ccccc3c(=O)c2O)cc1OC | -0.838
18 | CC(C)c1ccccc1Cc1cc(C(=O)Nc2ccc(S(=O)(=O)c3ccccc3C(C)(C)C)cc2)c(O)c(O)c1O | -2.24
19 | CCn1c(=O)c2c(nc(/C=C/c3ccc(OC)c(OC)c3)n2C)n(CC)c1=O | 3.19
20 | Cc1ccc(C(=O)Nc2ccc(S(=O)(=O)O)c3cc(S(=O)(=O)O)cc(S(=O)(=O)O)c23)cc1NC(=O)c1cccc(NC(=O)Nc2cccc(C(=O)Nc3cc(C(=O)Nc4ccc(S(=O)(=O)O)c5cc(S(=O)(=O)O)cc(S(=O)(=O)O)c45)ccc3C)c2)c1 | 6.07
21 | N#CC[C@H](C1CCCC1)n1cc(-c2ncnc3[nH]ccc23)cn1 | 1.19
22 | Cn1cncc1[C@@](N)(c1ccc(Cl)cc1)c1ccc2c(c1)c(-c1cccc(Cl)c1)cc(=O)n2C | -0.763
23 | C=C(c1ccc(C(=O)O)cc1)c1cc2c(cc1C)C(C)(C)CCC2(C)C | 8.49
24 | NC(=O)C1CCCc2c1[nH]c1ccc(Cl)cc21 (stereo not given) | -2.04
25 | CC[C@H]1OC(=O)[C@H](C)[C@@H](O[C@H]2C[C@@](C)(OC)[C@@H](O)[C@H](C)O2)[C@H](C)[C@@H](O[C@@H]2O[C@H](C)C[C@H](N(C)C)[C@H]2O)[C@](C)(O)C[C@@H](C)C(=O)[C@H](C)[C@@H](O)[C@]1(C)O | -5.37
26 | NC(=O)Nc1cc(-c2cccc(F)c2)sc1C(=O)N[C@H]1CCCNC1 | 7.81
27 | Cc1ccc2c(=O)c3ccccc3n(CCCN)c2c1C | -0.216
28 | CCC1(C)CC(=O)NC1=O (stereo not given) | -7.19
29 | C=C[C@@]1(C)CC(=O)[C@]2(O)[C@@]3(C)[C@@H](O)CCC(C)(C)[C@@H]3[C@H](O)[C@H](OC(C)=O)[C@@]2(C)O1 | -1.28

Same assay, conditions: 5 µM; 24 h; macrophage state: M2-polarized (IL-4 + IL-13), cytokines present during treatment

Row | Compound | cell shape (Z-score)
30 | CC1=CC[C@@]2(C)CC[C@@](O)(C(C)C)[C@@H]2[C@@H](O)C1 | -2.34 ± 1.2
31 | CC(=O)O[C@@H]1C[C@H]2C(C)(C)C(=O)C=C[C@]2(C)[C@H]2CC[C@@]3(C)[C@H](c4ccoc4)OC(=O)[C@H]4O[C@]43[C@@]21C | -8.96
32 | O=c1nc2ccccc2c2n1CC(CN1CCN(c3ccccc3)CC1)N2 (stereo not given) | -1.27
33 | C=C1C(=O)O[C@H]2[C@H]1CC/C(C)=C/CC[C@@]1(C)O[C@@H]21 [Parthenolide] | -1.29
34 | CCC[C@H](NC(=O)/C(C#N)=C/c1cccc(Br)n1)c1ccccc1 | -2.53
35 | COc1ccc(C(=O)CC2(O)C(=O)Nc3c(Cl)ccc(Cl)c32)cc1 (stereo not given) | -16.1
36 | OC1(c2ccc(Cl)c(C(F)(F)F)c2)CCN(CCCC(c2ccc(F)cc2)c2ccc(F)cc2)CC1 [Penfluridol] | -10.9
37 | CC(C)c1ccc(Cn2ccc3c4c(N)nc(NC5CC5)nc4ccc32)cc1 | -11
38 | C=C1C(=O)O[C@@H]2C3=C(C)CC[C@]34O[C@@H](C[C@@H]4C)[C@H]12 | 13
39 | COC(=O)Nc1nc2ccc(C(=O)C3CC3)cc2[nH]1 | -16.3
40 | NC(N)=Nc1nc(CSCC/C(N)=N/S(N)(=O)=O)cs1 | 0.285
